Rows were chosen to be rich in hits. Some 7.9% of all compounds tested hit in one or more screens of this group.
SW480 rereplic: induces DNA re-replication in SW480 colon adenocarcinoma cells; SW480 DNA re-replication, Hoechst DNA content imaging, 48 h; 1.8% of 340,000 active; AID 624297; Potency, µM (top dose mostly 46.1 µM), inactives show at the highest dose re-replication activation, hits mostly activators; also: % of control where 0% means no effect; nearly all actives have a fitted effect of over 55% in size
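Readout is total intensity of Hoechst-stained nuclei, excited at 405 nm and collected at 500-530 nm. Compound treatment lasted 48 hr at 37 C in 5% CO2 before staining.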
MCF10A rerep: induces DNA re-replication in MCF 10a normal breast cells; MCF 10A DNA re-replication, Hoechst nuclear intensity, 48 h; 2.9% of 350,000 active; AID 624296; Potency, µM (series often up to 46.1 µM), for inactives: top-dose activity, positive = re-replication, most hits filed as activators; also: % of control where 0% means no effect; nearly all actives have a fitted effect of over 50% in size
HT1080-NT tox: kills 2HG-producing HT-1080-NT fibrosarcoma cells; AID 686970; Potency, µM (series often up to 46.1 µM), for inactives: at the highest dose activity, negative = less viability, actives largely listed as cytotoxic; HT-1080-NT fibrosarcoma viability, CellTiter-Glo ATP luminescence, 48 h; 1.6% of 360,000 active;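 also: NT is the 2HG producing partner of a matched IDH1 knockdown line; 0% = DMSO-treated cells and -100% = media-only wells without cells; nearly all actives have a fitted effect of over 55% in size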
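HT-1080-NT fibrosarcoma cells (2HG-overproducing), 750 cells/well in RPMI with 5% FBS, dosed after 2 h and incubated 48 h at 37C. CellTiter-Glo luminescence normalized to DMSO and no-cell wells; concentration-response curves fitted and classed.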
KB-V1 cytotox: kills drug-selected multidrug resistant KB-V1 cells | KB-V1 MDR cells viability, CellTiter-Glo, 72 h | Potency, µM (series often up to 46.1 µM), most hits filed as cytotoxic | 3.4% of 400,000 active; also: % is scaled to controls: 0 for no effect and ±100 for the full control effect; nearly all actives have a fitted effect of over 60% in size
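Cytotoxicity via CellTiter-Glo luminescence after 72 h compound exposure at 37 degrees C. Cells: drug-selected KB-V1 line, DMEM phenol-red free plus 10% FBS. Compounds tested at multiple concentrations; normalized data fitted to concentration-effect curves.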
HT1080 IDH1KD tx: toxicity to HT-1080 IDH1 knockdown cells (counter line) | AID 686971 | Potency, µM (titrated, usually from 46.1 µM), for inactives: at the top dose activity, negative = toxicity, hits mostly cytotoxic | HT-1080 IDH1 knockdown viability, ATP luminescence, 48 h | 2% of 360,000 active;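 also: 0% = DMSO wells and -100% = cell-free medium wells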
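CellTiter-Glo luminescence after 48 h compound exposure at 37 degrees C of IDH1-knockdown HT-1080 cells in 5% FBS RPMI. %Activity scaled between DMSO wells and cell-free media wells, with curves fitted and assigned curve classes.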
KB-3-1 tox: kills parental KB-3-1 adenocarcinoma cells; KB-3-1 viability, CellTiter-Glo ATP luminescence, 72 h; Potency, µM (highest dose often 46.1 µM), actives largely listed as cytotoxic; 1.4% of 400,000 active; also: % is scaled to controls: 0 for no effect and ±100 for the full control effect; nearly all actives have a fitted effect of over 60% in size
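Cells are dispensed, compounds pinned in, plates held at 37 °C for 72 h, then CellTiter-Glo is added and luminescence read after 10 minutes. Cell line: parental KB-3-1 in phenol-red-free DMEM, 10% FBS.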
* hit, by the source's call; i = inactive; ? = inconclusive; nt = no result given; ! = repeats disagree; [ ] = another dose, or the depositor's remark. Calls follow the shape of the dose curve; as a rule, active = well fitted curve in the direction sought with a large enough effect; inconclusive = small, poorly fitted or top-dose-only effect, or another doubt; inactive = no such curve, though single readings can be large; an effect the other way counts as inactive or inconclusive. Potency is read from the fitted curve at half-maximal effect.

SMILES | SW480 rereplic | MCF10A rerep | HT1080-NT tox | KB-V1 cytotox | HT1080 IDH1KD tx | KB-3-1 tox
CCCc1c(C(=O)Nc2ccc(C(F)(F)F)cc2)cnn1-c1ccccc1 | 3.6% | 26.3% | -15.9% | i | -22.0% | i
Cc1ccc(N2C(=O)c3n[nH]c(C)c3C2c2ccccc2Cl)cc1 (stereo not given) | nt | nt | nt | ? | nt | i
COc1ccc(Cc2nnc(NC(=O)C3CC(=O)N(c4ccccc4)C3)s2)cc1OC (stereo not given) | 1.1% | 6.3% | -5.8% | i | -13.1% | i
CC(=O)c1ccc(NC(=O)c2sc3nc(N4CCOCC4)c4c(c3c2N)CCCC4)cc1 | ? | 2.31µM* | -0.4% | i | 1.5% | i
COc1cccc(-c2cc(=O)c3cc(NC(=O)c4ccccc4)ccc3[nH]2)c1 | 2.91µM* | 5.8µM* | 3.66µM* | i | 3.66µM* | 1.64µM*
C=CCC[C@@H](Cc1ccc(F)cc1)C(=O)OC[C@H](Cc1c[nH]c2ccccc12)NC(=O)[C@@H](CC=C)CC(=O)N[C@H](CO)Cc1ccccc1 | 3.66µM* | 21.5% | -20.1% | ? | -27.2% | i
CCCCNc1c(-c2ccc(-c3cccc(Cl)c3)cc2)nc2ccccn12 | -19.5%[9.22 µM] | ? | ? | ? | ? | ?
CCN(CC)S(=O)(=O)c1ccc(/C=C/C(=O)Nc2ccc(Br)cc2F)cc1 | 15.5% | ? | -17.1% | i | -19.4% | ?
CCc1cc2ccc(C)cc2nc1SCC(=O)N1CCN(C(=O)c2ccco2)CC1 | ? | ? | -1.9% | 5.17µM* | -1.6% | i
COc1ccc(Cl)cc1NC(=O)CN(C)CC(=O)N1CC(=O)Nc2ccccc21 | 5.7% | ? | -14.3% | i | -11.4% | i
Cc1cc(C)cc(C(=O)N2CCN(Cc3ccc4c(c3)OCO4)CC2)c1 | ? | 0.7% | -13.6% | i | -15.7% | i
Cc1ccc(C(=O)NC(=S)Nc2ccc(NC(=O)c3cccc(Cl)c3)cc2)cc1 | nt | ? | ? | i | 25.9µM* | i
Cc1ccc(S(=O)(=O)c2c(N)n(CCCN(C)C)c3nc4ccccc4nc23)cc1 | 23.1µM* | 20.6µM* | -9.8% | i | -13.2% | i
O=C(NNC(=O)c1cccc(Cl)c1)NNC(=O)c1cccc(Cl)c1 | 27.8% | -1.1% | -2.0% | i | ? | i
COc1cccc(-c2nn(-c3ccc(C)cc3)cc2C(=O)NCC(c2cccs2)N2CCOCC2)c1 (stereo not given) | -54.6% | ? | -5.6% | i | -8.8% | i
O=P(COCCO)(c1ccccc1)c1ccccc1 | -4.2% | -0.8% | 7.5% | ? | 4.3% | i
COc1cccc2sc(Nc3nnc(-c4ccc(F)cc4)o3)nc12 | ? | 25.9µM* | -7.3% | i | -24.2% | i
CCC(C)NC(=O)c1[nH]c2cc(OC)ccc2c1Sc1ccc(C)cc1 (stereo not given) | nt | nt | nt | i | nt | i
Cc1ccc(Cl)cc1N1CCN(S(=O)(=O)c2ccc3c(c2)C(C(C)C)C(=O)N3)CC1 (stereo not given) | nt | nt | nt | ? | nt | i
COc1ccc(NS(=O)(=O)c2ccc(N3CCOCC3)c(NC(=O)C(C)C)c2)cc1 | -0.1% | 9.1% | -10.7% | 18.4µM* | -8.9% | ?
CCCc1cc(=O)[nH]c(SC(C)C(=O)Nc2ccc3c(c2)OCCO3)n1 (stereo not given) | 8.2% | -4.9% | -1.3%[9.24 µM] | ? | 2.7% | i
CC(C)C(=O)N1CCN(c2c(Cl)cccc2[N+](=O)[O-])CC1 | -5.8% | 5.1% | 16.0% | 14.6µM* | 8.8% | ?
Cc1ccc(C)c(Sc2ccc(NC(=O)CCl)cc2)c1 | 25.9% | ? | -15.7% | ? | -19.0% | 20.6µM*
CC(NC(=O)c1cc2c(=O)n3ccccc3nc2n(CC2CCCO2)c1=N)c1ccccc1 (stereo not given) | 6.51µM* | 5.8µM* | 0.1% | ? | -0.1% | i
Cc1c(C)c2c(OCC(=O)NCc3cccnc3)cc3c(c2oc1=O)CCC(C)(C)O3 | 0.4% | ? | -8.7% | i | -3.5% | i
CN(C)C(=O)CCC(=O)N1CCCC(C(=O)c2ccc3c4c(cccc24)CC3)C1 (stereo not given) | ? | 25.4% | -17.9% | i | -1.3% | i
CC(C(=O)NC1C=CS(=O)(=O)C1)N1C(=O)/C(=C/c2cccc(Cl)c2)SC1=S (stereo not given) | 7.4% | ? | ? | i | ? | i
CC(CC(=O)Nc1ccc(F)cc1)S(=O)(=O)c1cc2c3c(c1)CCN3C(=O)CC2 (stereo not given) | nt | nt | nt | i | nt | i

Source: PubChem (National Center for Advancing Translational Sciences (NCATS))
